The sample as a whole holds a higher share of hits than the screen did.
IDE exosite FP – exo-site inhibitors of human insulin-degrading enzyme; purified IDE, FL-6b probe fluorescence polarization; active compounds read low; z-score at 20 µM; 6.3% of 17,000 active;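 active means z-score of -3 or lower, meaning strong loss of probe binding signal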;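 further: His-tagged human IDE residues 42-1019 made in E. coli with 30 nM FL-6b probe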
Target sequence (P14735 42-1019 limits assumed): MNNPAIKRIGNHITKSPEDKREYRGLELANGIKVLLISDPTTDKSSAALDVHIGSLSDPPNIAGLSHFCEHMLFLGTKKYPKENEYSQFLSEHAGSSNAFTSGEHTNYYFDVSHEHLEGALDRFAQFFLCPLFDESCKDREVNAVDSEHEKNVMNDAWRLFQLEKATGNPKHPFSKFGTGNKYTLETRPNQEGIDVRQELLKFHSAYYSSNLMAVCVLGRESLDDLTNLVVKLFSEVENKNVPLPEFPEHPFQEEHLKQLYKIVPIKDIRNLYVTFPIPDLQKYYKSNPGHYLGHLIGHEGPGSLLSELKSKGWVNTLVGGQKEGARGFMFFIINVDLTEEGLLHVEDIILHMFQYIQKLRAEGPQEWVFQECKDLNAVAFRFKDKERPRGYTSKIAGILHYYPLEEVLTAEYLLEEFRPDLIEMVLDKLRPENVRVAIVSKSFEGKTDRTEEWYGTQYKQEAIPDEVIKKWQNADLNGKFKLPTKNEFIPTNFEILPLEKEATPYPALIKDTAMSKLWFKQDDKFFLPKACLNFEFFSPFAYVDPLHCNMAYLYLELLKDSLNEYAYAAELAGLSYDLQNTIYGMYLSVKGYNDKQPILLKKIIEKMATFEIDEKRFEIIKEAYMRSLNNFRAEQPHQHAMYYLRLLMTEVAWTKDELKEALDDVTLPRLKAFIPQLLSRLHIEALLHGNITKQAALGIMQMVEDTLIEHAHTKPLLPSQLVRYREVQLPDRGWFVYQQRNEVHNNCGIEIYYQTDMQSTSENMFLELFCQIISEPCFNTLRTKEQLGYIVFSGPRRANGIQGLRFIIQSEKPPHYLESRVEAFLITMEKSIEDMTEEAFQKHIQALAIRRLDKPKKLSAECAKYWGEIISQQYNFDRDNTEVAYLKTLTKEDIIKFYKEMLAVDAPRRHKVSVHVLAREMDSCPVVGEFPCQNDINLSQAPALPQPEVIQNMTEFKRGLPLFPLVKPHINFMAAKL
Active calls of the source: *.

SMILES | IDE exosite FP
N#C[C@@H]1[C@@H](c2ccc(C#Cc3ccc(F)cc3)cc2)[C@H](CO)N1C(=O)C1CCC1 | 3.7
COc1ccccc1NC(=O)C[C@H]1CC[C@H]2[C@@H](COc3ccc(NS(C)(=O)=O)cc3C(=O)N2C)O1 | -6.1*
CCC(=O)N1CCCCN2[C@@H](CO)[C@@H](c3ccc(C#Cc4cccnc4)cc3)[C@@H]2C1 | -3.1*
Cc1ccccc1-c1cnc2c(c1)C(=O)N([C@H](C)CO)C[C@@H](C)[C@@H](CN(C)Cc1ccccc1F)O2 | -2.8
O=C(NC1CCCC1)N1CC(=O)N2[C@H](CO)[C@H](c3ccc(C4=CCCCC4)cc3)[C@@H]2C1 | -2
COc1ccc(C#Cc2ccc([C@H]3[C@@H](CO)N4C(=O)CN(C(=O)C5CCOCC5)C[C@@H]34)cc2)cc1 | 4.3
O=C(NC1CCCCC1)N1[C@@H]2CNC[C@H]1C2c1ccc(-c2ccccc2F)cc1 (stereo not given in full) | -0.085
CC(C)NC(=O)N1CCCCN2[C@H](CO)[C@@H](c3ccc(C#C[C@@H](C)O)cc3)[C@@H]2C1 | 3.6
Cc1cccc(-c2ccc([C@@H]3[C@@H](CO)N4CCCCN(S(=O)(=O)c5ccccc5C)C[C@@H]34)cc2)c1 | -20*
COCC(=O)N1CCCCN2[C@H](CO)[C@H](c3ccc(C#Cc4cccnc4)cc3)[C@H]2C1 | 2.6
C/C=C/c1ccc([C@H]2[C@@H](CO)N3C(=O)CN(Cc4ccccc4)C[C@H]23)cc1 | 0.18
O=C(Nc1cc(F)ccc1F)N1CCCCN2[C@@H](CO)[C@@H](c3ccc(-c4cccnc4)cc3)[C@@H]2C1 | -1
O=C(c1ccccc1)N1CC(=O)N2[C@H](CO)[C@H](c3ccc(C#Cc4ccccc4)cc3)[C@H]2C1 | -5.3*
O=C(c1cccc(F)c1)N1CCCCN2[C@@H](CO)[C@H](c3ccc(-c4ccncc4)cc3)[C@@H]2C1 | 1.1
C/C=C/c1ccc([C@H]2[C@@H](CO)N(C(=O)COC)[C@@H]2CNC(=O)C2CC2)cc1 | 1.5
COc1ccc(-c2ccc([C@@H]3[C@@H](CO)N4CCCCN(C(=O)c5ccc(F)cc5)C[C@H]34)cc2)cc1 | 0.096
C/C=C/c1cnc2c(c1)C(=O)N([C@H](C)CO)C[C@H](C)[C@@H](CN(C)C(=O)Nc1cccc(OC)c1)O2 | -0.017
O=C(Nc1cc(F)ccc1F)N1CC(=O)N2[C@H](CO)[C@H](c3ccc(-c4cccnc4)cc3)[C@@H]2C1 | -1.5
O=C(c1ccncc1)N1CCCCN2[C@H](C1)[C@@H](c1ccc(-c3ccccc3)cc1)[C@@H]2CO | -0.18
CCC(=O)N1CCCCN2[C@@H](CO)[C@H](c3ccc(-c4cccnc4)cc3)[C@@H]2C1 | -0.42
C[C@@H]1CN([C@@H](C)CO)C(=O)CCCn2nncc2CO[C@@H]1CN(C)C(=O)c1ccc2ccn(C)c2c1 | -0.69
CN(C)C(=O)c1cccc(-c2ccc([C@H]3[C@@H](C#N)N(C(=O)C4CC4)[C@H]3CO)cc2)c1 | 2.9
OC[C@H]1[C@H](c2ccc(C#Cc3cccnc3)cc2)[C@H]2CN(Cc3ccccc3F)CCCCN21 | 1.9
Cc1ccc(-c2ccc([C@H]3[C@H]4CN(C(=O)CN5CCOCC5)CC(=O)N4[C@H]3CO)cc2)cc1 | 0.4
N#C[C@H]1[C@@H](c2ccc(/C=C/c3ccccc3)cc2)[C@@H](CO)N1C(=O)C1CCOCC1 | -1.3
SMILES | IDE exosite FP
COc1ccc(C(=O)Nc2ccc3c(c2)C(=O)N(C)[C@H]2CC[C@H](CC(=O)NCC4CC4)O[C@@H]2CO3)cc1 | -0.44
Cc1ccccc1-c1ccc([C@@H]2[C@H]3CN(S(C)(=O)=O)CCCCN3[C@H]2CO)cc1 | -5.2*
O=C(c1cccnc1)N1CCCCN2[C@H](C1)[C@H](c1ccc(C#Cc3ccccn3)cc1)[C@@H]2CO | -5.5*
COc1ccc(S(=O)(=O)Nc2ccc3c(c2)C(=O)N([C@H](C)CO)C[C@H](C)[C@@H](CN(C)Cc2ccc(C(F)(F)F)cc2)OCCCC[C@H](C)O3)cc1 | 1.9
C/C=C/c1ccc([C@H]2[C@H]3CN(C(=O)c4ccncc4)CC(=O)N3[C@H]2CO)cc1 | 0.6
N#C[C@@H]1[C@H](c2ccccc2-c2cccc(F)c2)[C@H](CO)N1C(=O)C1CCCCC1 | 4
O=C(c1cccnc1)N1CC(=O)N2[C@H](CO)[C@@H](c3ccc(-c4cccnc4)cc3)[C@H]2C1 | 0.23
COc1cccc(C#Cc2ccc([C@H]3[C@@H](CO)N4C(=O)CN(C(C)=O)C[C@H]34)cc2)c1 | -7.9*
CCC(=O)N1[C@H](CO)[C@@H](c2ccccc2-c2ccccc2)[C@@H]1C#N | 0.98
COc1cccc(-c2ccc(C3[C@H]4CNC[C@@H]3N4C(=O)Nc3ccc4c(c3)OCO4)cc2)c1 (stereo not given in full) | -2.8
Cc1ccccc1-c1ccc([C@@H]2[C@H](CO)N3CCCCN(C(=O)Nc4cccc(F)c4)C[C@@H]23)cc1 | 0.19
O=C(C[C@H]1CC[C@@H]2[C@H](COC[C@@H](O)CN2Cc2cccc(Cl)c2)O1)NCc1cccc(F)c1 | 0.29
Cc1ccccc1S(=O)(=O)Nc1ccc2c(c1)C(=O)N(C)[C@@H]1CC[C@H](CC(=O)O)O[C@H]1CO2 | 0.68
Cc1ccc(-c2ccc([C@@H]3[C@@H](CO)N4CCCCN(Cc5cncnc5)C[C@@H]34)cc2)cc1 | -0.54
CN(C)C(=O)c1cccc(-c2ccc(C3[C@@H]4CN(Cc5ccccc5F)C[C@H]3N4)cc2)c1 (stereo not given in full) | 0.88
O=C(C1CC1)N1CC(=O)N2[C@H](C1)[C@H](c1ccc(C#CCc3ccccc3)cc1)[C@@H]2CO | -4.6*
CCCC#Cc1ccc([C@@H]2[C@@H](CO)N3CCCCN(S(=O)(=O)CC)C[C@H]23)cc1 | 3
COc1ccc(-c2ccc([C@H]3[C@H](C#N)N(C(=O)C4CC4)[C@H]3CO)cc2)cc1 | -0.56
Cc1ccc(-c2ccc([C@H]3[C@H]4CN(C(=O)c5ccc(F)cc5)CCCCN4[C@H]3CO)cc2)cc1 | 3
Cc1cccc(-c2ccc([C@@H]3[C@@H](CO)N4CCCCN(S(=O)(=O)c5ccccc5F)C[C@@H]34)cc2)c1 | -27*
O=C(C[C@H]1CC[C@H]2[C@@H](COC[C@@H](O)CN2Cc2ccc(C(F)(F)F)cc2)O1)N1CCc2ccccc2C1 | -0.43
CN(C)C(=O)c1ccc(-c2ccc([C@H]3[C@H](C#N)N(C(=O)Cc4ccccn4)[C@H]3CO)cc2)cc1 | 1.4
C[C@@H]1CN([C@@H](C)CO)C(=O)c2cc(-c3ccc(F)cc3)cnc2O[C@@H]1CN(C)S(C)(=O)=O | 0.66
O=S(=O)(c1ccc(F)cc1)N1CCCCN2[C@@H](CO)[C@@H](c3ccc(C#CC4CC4)cc3)[C@@H]2C1 | 1.3
COc1ccccc1-c1ccc([C@@H]2[C@@H](CO)N3CCCCN(C(=O)NC4CCCC4)C[C@@H]23)cc1 | -4.7*
SMILES | IDE exosite FP
Cn1cnc(S(=O)(=O)N2CCCCN3[C@H](C2)[C@@H](c2ccc(-c4ccccc4F)cc2)[C@@H]3CO)c1 | -0.2
O=C(c1ccc(F)cc1)N1CC(=O)N2[C@H](CO)[C@H](c3ccc(C#Cc4ccc(F)cc4)cc3)[C@@H]2C1 | 0.5
O=C(c1ccccn1)N1CC(=O)N2[C@H](CO)[C@@H](c3ccc(C#CC4CCCC4)cc3)[C@@H]2C1 | 3.3
COc1cccc(-c2ccc3n(c2=O)C[C@H]2N[C@@H]3[C@@H](C(=O)N3CCCCC3)[C@@H]2CO)c1 | -0.44
Cc1ccccc1-c1ccccc1[C@@H]1[C@H](C#N)N(C(=O)c2ccc(F)cc2)[C@H]1CO | 1.5
COCC(=O)N1CCCCN2[C@H](CO)[C@@H](c3ccc(C#Cc4cccnc4)cc3)[C@H]2C1 | 2.7
O=C(c1ccccn1)N1CC(=O)N2[C@H](CO)[C@H](c3ccc(C#Cc4ccccc4)cc3)[C@H]2C1 | -14*
N#C[C@H]1[C@@H](c2ccccc2C2=CCCCC2)[C@@H](CO)N1S(=O)(=O)c1cccc(F)c1 | 4.4

Screening results as filed in PubChem BioAssay.
